Unmarked numbers belong to inactive results.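 How the source made its calls: active means falling viability signal whose fitted half-maximal concentration is at most twice the highest tested dose; inconclusive means flat fit with a moderate drop, or a poor curve fit; inactive means the rest.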
Assay: cytotoxicity in HepG2 cells, dose response, cytotoxicity control, cell-based, CellTiter-Glo luminescence, dry powder (AID 743482)
Conditions: HepG2 viability, ATP luminescence, 72 h; series mostly up to 26 µM; activity change, negative = cytotoxicity: at the top concentration

| Compound | activity change, negative = cytotoxicity |
| --- | --- |
| C[C@@H]1CCCCO[C@H](CN(C)C(=O)Nc2cccc3ccccc23)[C@@H](C)CN([C@H](C)CO)C(=O)c2cc(NC(=O)C3CCCCC3)ccc2O1 | 18.3% |
| C[C@@H]1CCCCO[C@@H](CN(C)C(=O)Nc2cccc3ccccc23)[C@@H](C)CN([C@H](C)CO)C(=O)c2cc(NC(=O)C3CCCCC3)ccc2O1 | 16.7% |
| C[C@H](CO)N1C[C@H](C)[C@H](CN(C)C(=O)Nc2ccccc2)OCCCC[C@H](C)Oc2ccc(NC(=O)C3CCCCC3)cc2C1=O | 4.6% |
| C[C@H](CO)N1C[C@H](C)[C@H](CN(C)C(=O)Nc2ccc(F)cc2)OCCCC[C@H](C)Oc2ccc(NC(=O)NC3CCCCC3)cc2C1=O | 39% |
| Cc1ccc(NC(=O)N(C)C[C@@H]2OCCCC[C@H](C)Oc3ccc(NC(=O)C4CCCCC4)cc3C(=O)N([C@H](C)CO)C[C@@H]2C)cc1 | 8.53% |
| C[C@@H]1CN([C@@H](C)CO)C(=O)c2cc(NC(=O)C3CCCCC3)ccc2O[C@@H](C)CCCCO[C@@H]1CN(C)C(=O)Nc1cccc2ccccc12 | -1.51% |
| C[C@H](CO)N1C[C@H](C)[C@H](CN(C)C(=O)Nc2ccc(F)cc2)OCCCC[C@H](C)Oc2ccc(NC(=O)C3CCCC3)cc2C1=O | 6.05% |
| C[C@H](CO)N1C[C@H](C)[C@H](CN(C)C(=O)Nc2cccc3ccccc23)OCCCC[C@H](C)Oc2ccc(NC(=O)NC3CCCCC3)cc2C1=O | 2.98% |
| C[C@H]1CCCCO[C@@H](CN(C)C(=O)Nc2ccccc2)[C@@H](C)CN([C@@H](C)CO)C(=O)c2cc(NC(=O)NC3CCCCC3)ccc2O1 | 47.5% |
| C[C@H](CO)N1C[C@H](C)[C@H](CN(C)C(=O)Nc2ccc3ccccc3c2)OCCCC[C@H](C)Oc2ccc(NC(=O)C3CCCCC3)cc2C1=O | 29.9% |
| C[C@H](CO)N1C[C@H](C)[C@@H](CN(C)C(=O)Nc2cccc3ccccc23)OCCCC[C@H](C)Oc2ccc(NC(=O)C3CCCCC3)cc2C1=O | 16.4% |
| C[C@@H]1CN([C@H](C)CO)C(=O)c2cc(NC(=O)C3CCCCC3)ccc2O[C@@H](C)CCCCO[C@@H]1CN(C)C(=O)Nc1cccc2ccccc12 | -11.1% |
| C[C@H]1CCCCO[C@@H](CN(C)C(=O)Nc2ccc3c(c2)OCO3)[C@@H](C)CN([C@@H](C)CO)C(=O)c2cc(NC(=O)NC3CCCCC3)ccc2O1 | 6.93% |
| COc1ccc(S(=O)(=O)N(C)C[C@@H]2OCCCC[C@H](C)Oc3ccc(NS(=O)(=O)c4ccc(Cl)cc4)cc3C(=O)N([C@@H](C)CO)C[C@@H]2C)cc1 | -12% |
| C[C@H](CO)N1C[C@H](C)[C@H](CN(C)C(=O)Nc2ccc(F)cc2)OCCCC[C@H](C)Oc2ccc(NC(=O)C3CCCCC3)cc2C1=O | 51.3% |
| C[C@H](CO)N1C[C@H](C)[C@H](CN(C)C(=O)Nc2ccccc2)OCCCC[C@H](C)Oc2ccc(NC(=O)Nc3ccc4c(c3)OCO4)cc2C1=O | 2.13% |
| C[C@H](CO)N1C[C@H](C)[C@H](CN(C)C(=O)Nc2ccc(F)cc2)OCCCC[C@H](C)Oc2ccc(NC(=O)Nc3ccc(F)cc3)cc2C1=O | 19.8% |
| C[C@@H]1CCCCO[C@H](CN(C)C(=O)Nc2cccc3ccccc23)[C@H](C)CN([C@H](C)CO)C(=O)c2cc(NC(=O)C3CCCCC3)ccc2O1 | 26.6% |
| C[C@@H]1CCCCO[C@H](CN(C)C(=O)Nc2cccc3ccccc23)[C@H](C)CN([C@@H](C)CO)C(=O)c2cc(NC(=O)C3CCCCC3)ccc2O1 | 10.5% |
| C[C@@H]1CCCCO[C@@H](CN(C)C(=O)Nc2cccc3ccccc23)[C@H](C)CN([C@@H](C)CO)C(=O)c2cc(NC(=O)C3CCCCC3)ccc2O1 | -6.6% |
| C[C@H](CO)N1C[C@H](C)[C@H](CN(C)C(=O)Nc2cccc3ccccc23)OCCCC[C@H](C)Oc2ccc(NC(=O)C3CCCCC3)cc2C1=O | 27% |
| C[C@H](CO)N1C[C@H](C)[C@H](CN(C)C(=O)Nc2ccc(F)cc2)OCCCC[C@H](C)Oc2ccc(NC(=O)Nc3ccccc3)cc2C1=O | 25.8% |
| C[C@H](CO)N1C[C@H](C)[C@H](CN(C)C(=O)Nc2ccc(F)cc2)OCCCC[C@H](C)Oc2ccc(NC(=O)C3CCCCCC3)cc2C1=O | 14% |
| C[C@H](CO)N1C[C@H](C)[C@H](CN(C)C(=O)Nc2ccc(C(F)(F)F)cc2)OCCCC[C@H](C)Oc2ccc(NC(=O)NC3CCCCC3)cc2C1=O | -0.944% |
| C[C@H](CO)N1C[C@H](C)[C@H](CN(C)C(=O)Nc2ccc3c(c2)OCO3)OCCCC[C@H](C)Oc2ccc(NC(=O)NC3CCCCC3)cc2C1=O | 4.37% |
| C[C@H]1CCCCO[C@H](CN(C)C(=O)Nc2cccc3ccccc23)[C@@H](C)CN([C@@H](C)CO)C(=O)c2cc(NC(=O)C3CCCCC3)ccc2O1 | -1.46% |

From PubChem BioAssay AID743482 (Broad Institute, 2014)
